Experimental data: PubChem BioAssay
Activity calls are given as the source filed them.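 The calls were made as follows, unless noted: active = fluorescence slope after compound addition differing from the mean of all screened samples at 99.7% confidence, in either direction; inactive = the rest.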

Key:
[1] = inhibitors of TNFa-induced NFkB p65 translocation, primary screen, imaging, HUVEC, MLSMR starter and 10KST1 sets (AID 438;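 active = inhibition above 20% together with a positive visual image hit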;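 also: compound added about 3h40 before a 20 min TNFalpha stimulation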;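 as to inhibition: signal is the nuclear over cytoplasmic p65 intensity ratio per well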); conditions: HUVEC TNFa-induced p65 nuclear translocation; cell count: measured here: nuclei count (cytotoxicity indicator), at 2.08 µM; inhibition: at 2 µM, stronger effect = higher value, 0% TNFa-plus-vehicle, 100% no-TNFa wells
[2] = reduction of polyQ htt aggregates in cells – imaging, exon1htt(103Q)mCFP cells, high-content imaging, primary screen (AID 483;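 active = visual image review flags a hit and inhibition of aggregation exceeds 20%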;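 also: compound exposure lasted 3 days before fixation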;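 as to nuclei count: percent of the per-plate median nuclei count of sample wells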); conditions: exon1htt(103Q)mCFP cell line, aggregate imaging, at 2 µM; inhibition of aggregation: stronger effect = higher value; nuclei count: measured here: cell count, toxicity
[3] = endothelial E-selectin expression blockers – imaging, HUVEC, immunofluorescence, MLSMR starter and 10KST1 sets, primary screen (AID 487;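 active = visually confirmed hit in the image check and inhibition above 20%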;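 as to inhibition: signal is fraction of cell area covered by stained E-selectin grains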;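 as to nuclei count: 100% = median nuclei count of all wells on the same plate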); conditions: HUVEC TNFalpha-induced E-selectin immunofluorescence imaging, at 2 µM; inhibition: stronger effect = higher value; nuclei count: measured here: cell number, toxicity
[4] = biological target: Voltage-gated potassium channel subunit beta-2 (Rattus norvegicus) (UniProt P62483); assay: inhibitors of rat Kvbeta2 reductase activity – biochemical, NADPH fluorescence, primary screen (AID 622;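 active = fluorescence slope higher than the sample average by over 3 SD, cut at about -0.22 in these data, passing the limit was not always enough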;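 also: slope of raw intensity against log time taken from 70 to 1610 s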); conditions: recombinant KvBeta, 4-cyanobenzaldehyde reduction, at 10 µM, stronger effect = higher value
[5] = biological target: Voltage-gated potassium channel subunit beta-2 (Rattus norvegicus) (UniProt P62483); assay: enhancers of rat Kvbeta2 NADPH turnover – biochemical, NADPH fluorescence, primary screen (AID 623;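 active = NADPH fluorescence slope more negative than the mean of all samples by about 3 SD, 99.7% confidence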;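 also: fluorescence intensity change per second fitted from 20 to 320 s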); conditions: Recombinant KvBeta, NADPH fluorescence decrease slope, 10 min; at 10 µM; stronger effect = lower value
[6] = biological target: Alpha-2C adrenergic receptor (Homo sapiens) (UniProt P18825); assay: compounds altering alpha2C-coupled GIRK flux – cell-based, HEK293 alpha2C/GIRK1/2, thallium flux, primary screen (AID 624); conditions: thallium flux BTC fluorescence, at 10 µM, actives lie on both sides;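 also: slope of fluorescence ratio to pre-addition baseline per second over 15 to 24 s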
[7] = blockers of RIG-like receptor reporter activation – cell-based, Sendai virus stimulus, luciferase, 10K MLSCN set, TLR/RLR signaling modifier project, primary screen (AID 602276;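 active = inhibition at or above 50% at 10 µM; inactive = inhibition below 50%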;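 also: firefly luciferase from ISG56 promoter only with Renilla not read in this screen; 0% = Sendai virus plus DMSO and 100% = medium plus DMSO without virus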); conditions: HEK293 RL24 IRF3 luciferase reporter, at 10 µM, stronger effect = higher value
[8] = TLR3 IRF3 reporter activation blockers – cell-based, poly I:C stimulus, luciferase, 10K MLSCN set, primary screen (AID 602277;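 active = inhibition of the reporter signal at or above 50%; inactive = inhibition below 50%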); conditions: HEK293-TLR3 RL24 IRF3 luciferase reporter, at 10 µM, stronger effect = higher value

Chain of Voltage-gated potassium channel subunit beta-2 (Rattus norvegicus) (P62483 whole entry, looked up): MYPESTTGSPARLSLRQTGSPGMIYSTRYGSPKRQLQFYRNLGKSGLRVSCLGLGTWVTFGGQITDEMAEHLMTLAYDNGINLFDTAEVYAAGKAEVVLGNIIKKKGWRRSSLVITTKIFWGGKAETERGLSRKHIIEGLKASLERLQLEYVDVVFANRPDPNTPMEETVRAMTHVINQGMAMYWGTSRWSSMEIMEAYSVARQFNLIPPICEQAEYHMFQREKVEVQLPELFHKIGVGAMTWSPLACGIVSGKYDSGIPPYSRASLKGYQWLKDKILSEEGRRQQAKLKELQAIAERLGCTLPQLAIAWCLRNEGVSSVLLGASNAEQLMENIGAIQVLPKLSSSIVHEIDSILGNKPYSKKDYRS
Chain of Alpha-2C adrenergic receptor (Homo sapiens) (P18825 whole entry, looked up): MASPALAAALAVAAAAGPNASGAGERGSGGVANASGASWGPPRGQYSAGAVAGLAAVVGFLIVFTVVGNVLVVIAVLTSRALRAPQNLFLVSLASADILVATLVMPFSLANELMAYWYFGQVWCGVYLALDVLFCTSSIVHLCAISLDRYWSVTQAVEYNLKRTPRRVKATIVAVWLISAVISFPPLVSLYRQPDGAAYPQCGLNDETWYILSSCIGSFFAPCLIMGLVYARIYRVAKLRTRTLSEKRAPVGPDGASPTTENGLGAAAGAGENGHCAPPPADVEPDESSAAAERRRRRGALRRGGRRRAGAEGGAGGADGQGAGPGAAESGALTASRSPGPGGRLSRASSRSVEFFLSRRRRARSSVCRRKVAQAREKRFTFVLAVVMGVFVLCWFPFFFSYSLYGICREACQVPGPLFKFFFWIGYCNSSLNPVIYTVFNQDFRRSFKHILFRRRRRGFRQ

Row | Compound | cell count [1] | inhibition [1] | inhibition of aggregation [2] | nuclei count [2] | inhibition [3] | nuclei count [3] | fluorescence slope [4] | NADPH fluorescence slope [5] | slope [6] | inhibition [7] | inhibition [8]
1 | CC(=O)c1cccc(N(CC(=O)N2CCCC2)S(C)(=O)=O)c1 | 529 | -5.4% (inactive) | 14.6% (inactive) | 88.4% | -11.1% (inactive) | 94.9% | -0.467 (inactive) | 2.1e-05 (inactive) | 0.00662 (inactive) | 13.6% (inactive) | 20% (inactive)
2 | Cc1cc(C)nc(/N=C2\NC(=O)CC(C(=O)O)N2c2ccc(Cl)cc2)n1 (stereo not drawn) | 639 | -9.7% (inactive) | 0.5% (inactive) | 101% | -44.1% (inactive) | 107% | -0.552 (inactive) | -2.8e-05 (inactive) | 0.00735 (inactive) | 11.6% (inactive) | 34.3% (inactive)
3 | OC1C=CSc2nc3ccccc3n21 (stereo not drawn) | 398 | 4.9% (inactive) | -12.9% (inactive) | 102% | -50.3% (inactive) | 113% | -0.467 (inactive) | -3.8e-05 (inactive) | 0.00527 (inactive) | 4.8% (inactive) | 17.8% (inactive)
4 | O=c1c2cc(Cl)ccc2[nH]c(=S)n1Cc1ccco1 | 439 | 5.3% (inactive) | 13.5% (inactive) | 89.7% | -36.1% (inactive) | 102% | -0.597 (inactive) | -4.8e-05 (inactive) | 0.00334 (inactive) | 9.24% (inactive) | 20.2% (inactive)
5 | COc1ccc(C2CC(=O)C(C=NCCCN3CCOCC3)=C(O)C2)cc1 (stereo not drawn) | 392 | -4.9% (inactive) | 14% (inactive) | 80.7% | 3% (inactive) | 87.7% | -0.351 (inactive) | -1.5e-05 (inactive) | 0.00635 (inactive) | 14.7% (inactive) | 32.7% (inactive)
6 | Cc1ccc(NC(=O)CSc2nnc(-c3ccncc3)n2C)cc1C | 822 | -13.9% (inactive) | 18.5% (inactive) | 85% | -44.4% (inactive) | 130% | -0.591 (inactive) | 4.1e-06 (inactive) | 0.00642 (inactive) | -15.3% (inactive) | -22.4% (inactive)
7 | COC(=O)c1[nH]c2ccc(F)cc2c1NS(=O)(=O)c1ccc(OC)cc1OC | 682 | -11% (inactive) | -3.2% (inactive) | 106% | -80.2% (inactive) | 152% | -0.598 (inactive) | -5.6e-05 (inactive) | 0.00552 (inactive) | 16.7% (inactive) | 45.4% (inactive)
8 | CC(=O)SCCC(=O)Nc1ccccc1 | 646 | -1.4% (inactive) | -12.1% (inactive) | 122% | -61.7% (inactive) | 108% | -0.498 (inactive) | 3.1e-06 (inactive) | 0.00709 (inactive) | 20.3% (inactive) | 28.9% (inactive)
9 | CCOC(=O)CCc1c(C)nc2cc(-c3ccc(F)cc3)[nH]n2c1=O | 249 | -7.1% (inactive) | 3% (inactive) | 85% | -8.7% (inactive) | 107% | -0.457 (inactive) | -3.9e-05 (inactive) | 0.00335 (inactive) | -3.01% (inactive) | 22.2% (inactive)
10 | Cc1cnc(C(=O)OCC(=O)Nc2ccc(Cl)cc2Cl)cn1 | 738 | 8.7% (inactive) | -16.9% (inactive) | 119% | -37% (inactive) | 94.9% | -0.51 (inactive) | -5.1e-05 (inactive) | 0.00552 (inactive) | 10.9% (inactive) | 14.7% (inactive)
11 | CC(C)C(c1nnnn1CC1CCCO1)N1CCN(Cc2ccc3c(c2)OCO3)CC1 (stereo not drawn) | 357 | 4.8% (inactive) | -10.8% (inactive) | 113% | -55.1% (inactive) | 110% | -0.521 (inactive) | -5.8e-05 (inactive) | 0.00548 (inactive) | 9.72% (inactive) | 12.5% (inactive)
12 | CCOc1ccc(C(=O)CN2CCN(S(=O)(=O)c3ccc(OC)cc3)CC2)cc1 | 599 | -2.9% (inactive) | -3.6% (inactive) | 106% | -29.2% (inactive) | 92.2% | -0.391 (inactive) | -4.7e-05 (inactive) | 0.00338 (inactive) | -2.61% (inactive) | 21.2% (inactive)
13 | CCOC(=O)CC1=C(C(=O)OCC)C(c2ccc(C)o2)C(C#N)=C(N)O1 (stereo not drawn) | 339 | -16.4% (inactive) | 15.3% (inactive) | 91.9% | -46.5% (inactive) | 94.7% | -0.625 (inactive) | 3.1e-06 (inactive) | 0.00603 (inactive) | 3.2% (inactive) | 8.99% (inactive)
14 | CC1CC(C)CN(c2ncnc3c2cnn3-c2ccc(Cl)cc2)C1 (stereo not drawn) | 584 | 3.4% (inactive) | 12.1% (inactive) | 79.5% | -52.4% (inactive) | 112% | -0.504 (inactive) | -2e-05 (inactive) | 0.00874 (inactive) | 37.3% (inactive) | 11.5% (inactive)
15 | O=C(CCN1C(=O)c2ccccc2C1=O)NCCN1CCOCC1 | 377 | -10.6% (inactive) | 10.7% (inactive) | 96.7% | -6% (inactive) | 97% | -0.452 (inactive) | 2.7e-05 (inactive) | 0.00342 (inactive) | -7.29% (inactive) | 20.7% (inactive)
16 | O=C(COc1ccccc1)N1CCN(c2ncnc3c2cnn3-c2ccccc2)CC1 | 476 | 1% (inactive) | 1.3% (inactive) | 108% | -4.4% (inactive) | 119% | -0.623 (inactive) | -4e-05 (inactive) | 0.00515 (inactive) | 14.5% (inactive) | -0.433% (inactive)
17 | CSc1nc(=NC(C)=O)ss1 | 723 | -18.1% (inactive) | -0.1% (inactive) | 106% | 22.2% (inactive) | 110% | -0.528 (inactive) | -5.6e-05 (inactive) | 0.00608 (inactive) | 4% (inactive) | 8.14% (inactive)
18 | CN(C)c1ccc(/C(=N\O)c2ccccc2)cc1 | 429 | 1.2% (inactive) | -6.9% (inactive) | 93.6% | 25.3% (inactive) | 103% | -0.465 (inactive) | 1.6e-05 (inactive) | 0.00326 (inactive) | -24.9% (inactive) | -21.7% (inactive)
19 | CC(NS(=O)(=O)c1ccc(F)cc1)C(c1cccs1)N1CCN(C)CC1 (stereo not drawn) | 390 | -3.7% (inactive) | -11.1% (inactive) | 104% | -0.8% (inactive) | 105% | -0.38 (inactive) | -5.1e-05 (inactive) | 0.00473 (inactive) | 0.176% (inactive) | 33% (inactive)
20 | CC(=O)Nc1c(-c2ccc(F)cc2)nc2ccccn12 | 516 | -4.7% (inactive) | 16.5% (inactive) | 104% | -6.5% (inactive) | 88% | -0.551 (inactive) | 9e-06 (inactive) | 0.00637 (inactive) | 11.8% (inactive) | 4.82% (inactive)
21 | O=C1CCCc2c1cc(C(=O)NCCCN1CCOCC1)c(=O)n2-c1ccc(Cl)cc1 | 568 | 2.5% (inactive) | 0.1% (inactive) | 99.5% | -2.6% (inactive) | 122% | -0.546 (inactive) | -4e-05 (inactive) | 0.00614 (inactive) | 10.7% (inactive) | 45.8% (inactive)
22 | Cc1cc2nc(C3CCN(CC4COc5ccccc5O4)CC3)[nH]c2cc1C (stereo not drawn) | 746 | -8.3% (inactive) | -2.5% (inactive) | 92% | -56.9% (inactive) | 107% | -0.433 (inactive) | -1.9e-05 (inactive) | 0.00449 (inactive) | -0.371% (inactive) | -21.4% (inactive)
23 | Cc1cc(C(=O)CSc2nc3ccccc3[nH]2)c(C)n1C | 659 | 5.3% (inactive) | 7.6% (inactive) | 113% | -82.7% (inactive) | 123% | -0.59 (inactive) | -5.2e-05 (inactive) | 0.00445 (inactive) | -46.8% (inactive) | -155% (inactive)
24 | CC1CCN(c2c(NCc3ccc(C(=O)N4c5ccccc5CC4C)cc3)c(=O)c2=O)CC1 (stereo not drawn) | 726 | -5.7% (inactive) | 31.5% (inactive) | 104% | -38.2% (inactive) | 105% | -0.572 (inactive) | -3.6e-05 (inactive) | 0.00643 (inactive) | 21.8% (inactive) | 45.8% (inactive)
25 | C=CCn1c(=O)n(CCOC)c(=O)c2sc3ccccc3c21 | 733 | -3.4% (inactive) | -12% (inactive) | 87.6% | -34% (inactive) | 102% | -0.566 (inactive) | -3.7e-05 (inactive) | 0.00805 (inactive) | -6.44% (inactive) | 51% (active)
26 | Cc1ccc(/C=c2\sc3nc(-c4ccccc4Br)nn3c2=O)o1 | 277 | -5% (inactive) | 39.3% (active) | 92.3% | -9.5% (inactive) | 94.1% | -0.577 (inactive) | -5.1e-05 (inactive) | 0.00296 (inactive) | 12.3% (inactive) | 18.9% (inactive)
27 | COc1c(S(=O)(=O)n2nc(C)cc2C)ccc(Cl)c1Cl | 536 | 11.4% (inactive) | -8.9% (inactive) | 120% | -25.3% (inactive) | 68.4% | -0.434 (inactive) | -7.2e-05 (inactive) | 0.0052 (inactive) | -8.21% (inactive) | 15.5% (inactive)
28 | Cc1cccc(N2C(=O)CC(N(C(=O)c3ccco3)c3cccc(C)c3)C2=O)c1 (stereo not drawn) | 641 | -9.3% (inactive) | -5.2% (inactive) | 99% | -156% (inactive) | 102% | -0.504 (inactive) | -5.1e-05 (inactive) | 0.00488 (inactive) | 13.6% (inactive) | 19% (inactive)
